Measured values published in PubChem BioAssay AID686979 (National Center for Advancing Translational Sciences (NCATS), 2013).
In all, about 420,000 compounds went through this assay and about 50,000 (12%) were called active. Roughly 26% stayed inconclusive and do not appear here. What follows is part of a selection rich in actives, with near analogues and random picks from the rest. Values without a mark were called inactive. Calls come from the whole dose curve; as a rule, active = well fitted inhibition curve with a large enough effect; inconclusive = small, poorly fitted or top-dose-only effect; inactive = flat fitted curve, though single readings scatter.
% is set by controls: 0 for no effect and ±100 for the full control effect; potency is the fitted concentration of half-maximal effect.

Assay: qHTS for Inhibitors of human tyrosyl-DNA phosphodiesterase 1 (TDP1): qHTS in cells in presence of CPT; note: nearly all actives have a fitted effect of over 55% in size
Settings: chicken DT40 Tdp1-/-;hTDP1 cells + 20 nM CPT, ATP luminescence, 48 h; series mostly up to 46.2 µM; activity change, negative = growth inhibition: at the top concentration
Procedure, shortened: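 Chicken DT40 Tdp1-/- cells complemented with human TDP1, 400 cells/well, exposed to compounds plus 20 nM camptothecin for at least 48 h at 37 C; viability read as ATP content by CellTiter-Glo luminescence.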
For `CS(=O)(=O)c1ccc2nc(NC(=O)CN3CCCCCC3)sc2c1`, the “activity change, negative = growth inhibition” value was -8.7%. In the case of `CCCOC(=O)c1ccc(N2C(=O)c3ccccc3C2=O)cc1`, the “activity change, negative = growth inhibition” value is reported as -3.9%. For `Cc1sc(C2C(C#N)=C(N)N(c3cccc(Cl)c3)C3=C2C(=O)CCC3)cc1CN1CCOCC1` (stereo not given), the “activity change, negative = growth inhibition” value was -13.7%. For `O=C(CNC(=O)c1ccccc1F)OCC(=O)c1c[nH]c2ccccc12`, the “activity change, negative = growth inhibition” value was -1.48%. For `Cc1cc(Nc2cccc(C(F)(F)F)c2)nc2ccc(NC(=O)c3ccc(=O)[nH]c3)cc12`, the Potency was 16.4 µM (active). For `O=C(NNC(=O)c1ccccc1O)c1ccccc1O`, the Potency was 5.17 µM (active). In the case of `CN(C)c1ccc(/C=N/NC(=O)c2ccc(Cn3cc(Br)cn3)o2)cc1`, the “activity change, negative = growth inhibition” value is reported as 22%. For `CCCCNC(=O)CCn1c(=O)c2ccccc2n(Cc2cc(C)ccc2C)c1=O`, the “activity change, negative = growth inhibition” value was -3.9%. With `COc1ccc(N2C(=O)CC(N3CCC(C(N)=O)CC3)C2=O)cc1` (stereo not given) the “activity change, negative = growth inhibition” value was -10.4%. With `CCCCCN(C(=O)CCC(=O)OCCOc1ccc(OC)cc1)c1c(N)n(CCCC)c(=O)[nH]c1=O` the “activity change, negative = growth inhibition” value was -25.6%. With `COc1ccc2[nH]c(=O)c(-c3noc(-c4ccc(F)cc4)n3)cc2c1` the “activity change, negative = growth inhibition” value was -1.15%. With `C/C(=N\N1CCN(Cc2ccc(C)cc2)CC1)c1ccco1` the “activity change, negative = growth inhibition” value was -26.3%. For `COc1ccc(-c2csc(Cc3nc(O)cs3)n2)cc1`, the Potency was 18.4 µM (active). In the case of `COc1ccc2cc(-c3nc(Cl)c4c5c(sc4n3)CC(C)CC5)c(=O)oc2c1` (stereo not given), the “activity change, negative = growth inhibition” value is reported as 3.95%. With `C/C(=N\NC(=O)NC1CCCCC1)c1ccc(OC(F)F)cc1OC(F)F` the Potency was 23.1 µM (active). In the case of `Cc1ccc(CSc2nc(-c3ccccc3)c(C#N)c(=O)[nH]2)cc1`, the “activity change, negative = growth inhibition” value is reported as 4.01%. With `Cc1cc(C)cc(Oc2nc3c(C)cccn3c(=O)c2/C=C(\C#N)C(=O)NC2CCS(=O)(=O)C2)c1` (stereo not given) the Potency was 16.4 µM (active). In the case of `C=Cc1ccc(C(=O)N2CCCC(CCC(=O)N3CCN(c4ccccn4)CC3)C2)cc1` (stereo not given), the “activity change, negative = growth inhibition” value is reported as -17.8%. With `O=C(O)CCC(=O)N(Cc1ccccc1)Cc1ccccc1` the “activity change, negative = growth inhibition” value was -9%. For `Cc1ncc([N+](=O)[O-])n1CCOC(=O)c1ccc(Br)cc1`, the “activity change, negative = growth inhibition” value was 5.56%. With `COCCn1c(C)cc(C(=O)CN2c3cccc4cccc(c34)S2(=O)=O)c1C` the “activity change, negative = growth inhibition” value was 9.37%. With `CC(Sc1nnc(C2CC2)n1C1CC1)C(=O)Nc1ccc(C(N)=O)cc1` (stereo not given) the “activity change, negative = growth inhibition” value was -11.7%. With `Cn1cc(S(=O)(=O)N2CCC(Cc3ccccc3)CC2)c(=O)n(C)c1=O` the “activity change, negative = growth inhibition” value was -4.97%. In the case of `CC(C)c1ccc(S(=O)(=O)N2CCC3(CC2)OCCO3)cc1`, the “activity change, negative = growth inhibition” value is reported as -2.81%. With `COCOCCn1cc(CN2CCS(=O)(=O)N(Cc3ccc(-c4ccc(OC)cc4)cc3)C(CC(C)C)C2=O)nn1` (stereo not given) the Potency was 16.4 µM (active). For `Cc1ccc(NC(=O)c2ccc(Cl)nc2)cc1S(=O)(=O)N1CCOCC1`, the Potency was 10.3 µM (active). For `Cn1c(=O)c2c(SCC(=O)N3CCc4ccccc43)nc(-c3ccc(Cl)cc3)nc2n(C)c1=O`, the “activity change, negative = growth inhibition” value was -2.75%. For `CCCn1c(N)c(C(=O)CSc2nc3ccccc3c(=O)n2-c2ccc(OC)cc2)c(=O)[nH]c1=O`, the “activity change, negative = growth inhibition” value was 1.77%. For `O=C(COc1ccccc1F)NC1CC1`, the “activity change, negative = growth inhibition” value was -4.51%. With `COC(=O)C1=C(C)N(C)C(=S)NC1c1cc(OC)ccc1OC` (stereo not given) the “activity change, negative = growth inhibition” value was -20.3%. For `CC(=O)NC12CC3CC(C1)CC(C(=O)N1CCN(C(=O)c4ccco4)CC1)(C3)C2`, the “activity change, negative = growth inhibition” value was 2.65%. In the case of `CCN1CCN(c2ccc(S(=O)(=O)N3CCCCC3)cc2NC(=O)c2cccc(NC(C)=O)c2)CC1`, the “activity change, negative = growth inhibition” value is reported as -7.38%. In the case of `O=C(NC1CC1)C(Cc1ccccc1)NS(=O)(=O)c1ccccc1F` (stereo not given), the Potency is reported as 16.4 µM (active). For `Cc1ccc(C)c(NC(=O)COC(=O)Cn2c(C)csc2=O)c1`, the “activity change, negative = growth inhibition” value was -13.9%. With `O=C(CSc1ccccc1)Nc1cc(Cl)ccc1Oc1ccccc1` the “activity change, negative = growth inhibition” value was -9.91%. For `COc1cc(=O)n2c(c1C(=O)NC(C)c1ccco1)CCN(C(=O)c1cn3ccc(C)cc3n1)CC2` (stereo not given), the “activity change, negative = growth inhibition” value was 3.27%. In the case of `CCC(=O)N1CCc2cc(Br)c(S(=O)(=O)NCCN3CCCCC3CC)cc21` (stereo not given), the “activity change, negative = growth inhibition” value is reported as -4.35%. In the case of `O=C(Nc1cc(F)ccc1F)c1ccc2c(=O)n3c(nc2c1)CCC3`, the “activity change, negative = growth inhibition” value is reported as -14.7%. With `C/C(N)=C(/C#N)C(=O)COC(=O)CNS(=O)(=O)c1ccc(C)cc1` the “activity change, negative = growth inhibition” value was 7.08%. With `Cc1ccccc1-c1ccc2c(c1)O[C@@H](CN(C)Cc1ccc(C(=O)O)cc1)[C@@H](C)CN([C@H](C)CO)S2(=O)=O` the “activity change, negative = growth inhibition” value was 10.1%. In the case of `COc1ccccc1OCCCn1c(-c2ccc(Cl)cc2)nc2ccccc2c1=O`, the “activity change, negative = growth inhibition” value is reported as -1.91%. In the case of `Cc1cccc(C)c1NC(=S)N1CCCCCC1`, the “activity change, negative = growth inhibition” value is reported as -7.74%. In the case of `N#C/C(=C\c1ccc(O)c(O)c1)C(=O)NCc1ccccc1`, the Potency is reported as 29.9 µM (active). In the case of `CC(C)(C)C(=O)CSc1ccc(S(=O)(=O)N2CCCC2)cn1`, the “activity change, negative = growth inhibition” value is reported as -29.4%. With `COc1cccc(-c2cccc(NC(=O)C3CCN(C4CCC4)CC3)c2)c1` the “activity change, negative = growth inhibition” value was 0.465%. With `CCCNC(=O)c1onc(CSc2ccc(F)cc2)c1C(=O)NC(C)C` the “activity change, negative = growth inhibition” value was -1.26%. With `Cc1ccc(C)c(NC(=O)C(OC(=O)c2ccc(C)s2)c2ccccc2)c1` (stereo not given) the “activity change, negative = growth inhibition” value was -17.8%. For `CC1(C)C2CCC13CS(=O)(=O)NC3C2` (stereo not given), the “activity change, negative = growth inhibition” value was -17.6%. In the case of `CCc1nn(CC(=O)N2CCN(CC)CC2)c(=O)c2cccn12`, the “activity change, negative = growth inhibition” value is reported as -3.09%. For `O=C1/C(=C/c2cccs2)SC(=S)N1C1CCS(=O)(=O)C1` (stereo not given), the Potency was 14.6 µM (active).
